PubChem BioAssay (Tox21)
Records with an inconclusive call do not appear. Calls of active or inactive are those of the source. Unless noted, calls come from the whole dose curve; as a rule, active = well fitted curve in the direction sought with a large enough effect in the repeat runs; inconclusive = weak or mixed curves; inactive = no such curve, though single readings can be large; an effect the other way counts as inactive or inconclusive.

How the values were obtained:
[1] = qHTS assay to identify small molecule agonists of the vitamin D receptor (VDR) signaling pathway - cell viability counter screen (AID 743224); note: nearly all actives have a fitted effect of over 50% in size; note: potency is the fitted concentration of half-maximal effect
Method in brief: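 Counter screen run in the same wells as the VDR-bla reporter assay: CellTiter-Glo luminescence, 30 min at room temperature, after 16 h compound treatment at 37C of cells pre-plated for 4 h.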

[2] = qHTS assay to identify small molecule antagonists of the vitamin D receptor (VDR) signaling pathway - cell viability counter screen (AID 743225); note: nearly all actives have a fitted effect of over 50% in size; note: potency is the fitted concentration of half-maximal effect; for viability change, negative = cytotoxic: % is set by controls: 0 for no effect and ±100 for the full control effect
Method in brief: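 Cells (VDR-UAS-bla HEK 293T) are plated, rested 4 h at 37C, dosed with compound and 3 nM final 1-alpha,25-dihydroxy vitamin D3, and incubated 16 h. Viability is taken from CellTiter-Glo luminescence in the reporter wells.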

[3] = qHTS assay to identify small molecule agonists of the endoplasmic reticulum stress response signaling pathway - cell viability counter screen (AID 1159517; calls by dose curve; note: nearly all actives have a fitted effect of over 50% in size; note: potency is the fitted concentration of half-maximal effect)
Method in brief: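 Cpd-treated ESRE-bla HeLa (5 hr, 37 C) → LiveBLAzer 2 hr RT → CellTiter-Glo 30 min RT → luminescence.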

[4] = qHTS assay to identify small molecule antagonists of the retinoid-related orphan receptor gamma (ROR-gamma) signaling pathway - cell viability counter screen (AID 1159520); note: nearly all actives have a fitted effect of over 50% in size; note: potency is the fitted concentration of half-maximal effect
Method in brief: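 Tet-on ROR gamma CHO cells (1,000/well) were plated 4 hr, given compounds in DMSO for 2 hr at 37 C, then induced with 1 uM final doxycycline for 16 hr. Viability was read as ATP by CellTiter-Glo luminescence after 30 min.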

[5] = qHTS assay to identify small molecule agonists of the AP-1 signaling pathway - cell viability counter screen (AID 1159525; calls by dose curve; note: nearly all actives have a fitted effect of over 55% in size; note: potency is the fitted concentration of half-maximal effect)
Method in brief: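 Each titration point was normalised to DMSO and tetra n-octyl ammonium bromide controls. The read was Cell Titer Glo luminescence after 30 min at RT, following 5 h compound exposure of ME-180 AP-1-bla cells at 37 °C.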

[6] = qHTS assay to identify small molecule agonists of the RXR signaling pathway - cell viability counter screen (AID 1159529); note: nearly all actives have a fitted effect of over 50% in size; note: potency is the fitted concentration of half-maximal effect
Method in brief: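 Cell viability is measured by CellTiter-Glo luminescence, 30 min at room temperature, in wells already read for beta-lactamase. Engineered HEK 293T cells (RXR-alpha-UAS-bla) are dosed 16 hr at 37 C. Tetraoctyl ammonium bromide serves as positive control.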

[7] = qHTS assay to identify small molecule antagonists of the retinoid acid receptor (RAR) signaling pathway - cell viability counter screen (AID 1159551); note: nearly all actives have a fitted effect of over 35% in size; note: potency is the fitted concentration of half-maximal effect
Method in brief: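 Cytotoxicity counter screen: ATP content quantified by CellTiter-Glo luminescence in C3RL4 cells treated 6 hr at 37 C with compound and retinol (1 uM final). Cells plated at 1,000/well and cultured overnight before dosing.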

[8] = target: Nuclear receptor ROR-gamma (Homo sapiens) (UniProt P51449); assay: qHTS assay to identify small molecule antagonists of the retinoid-related orphan receptor gamma (ROR-gamma) signaling pathway (AID 1159521; note: nearly all actives have a fitted effect of over 50% in size; note: potency is the fitted concentration of half-maximal effect)
Method in brief: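 RORγ antagonism is scored from reduced reporter luminescence in Tet-on CHO cells. Induction used 1 uM final doxycycline hyclate for 16 h at 37 C, following a 2 h compound exposure.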

[9] = qHTS assay to identify small molecule agonists of the AP-1 signaling pathway (AID 1159526; calls by dose curve; note: % is set by controls: 0 for no effect and ±100 for the full control effect)
[10] = qHTS assay to identify small molecule agonists of the retinoic acid receptor (RAR) signaling pathway (AID 1159553); note: % is set by controls: 0 for no effect and ±100 for the full control effect
Method in brief: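 Luminescence was measured 30 min after luciferase reagent addition at room temperature. Before that, C3RL4 reporter cells (1,000 per well, plated overnight) were treated with compound for 6 hr at 37 C and 5% CO2.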

[11] = qHTS assay to identify small molecule antagonists of the retinoic acid receptor (RAR) signaling pathway (AID 1159552; note: nearly all actives have a fitted effect of over 50% in size; note: potency is the fitted concentration of half-maximal effect)
Method in brief: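 Quantitative HTS in C3RL4 RARE-luciferase reporter cells. Compounds were added with 1 uM (final) retinol; luminescence was read after 6 hr.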

CS(=O)(=O)CCNCc1ccc(-c2ccc3ncnc(Nc4ccc(OCc5cccc(F)c5)c(Cl)c4)c3c2)o1
active: Potency [1] 29.8 µM | Potency [2] 21.3 µM | Potency [3] 15.1 µM | Potency [4] 29.8 µM | Potency [5] 21.3 µM | Potency [6] 16.9 µM
inactive: Potency [7]

Nc1c2ccccc2nc2ccccc12
inactive: Potency [1] | Potency [3] | Potency [8] | Potency [5] | Potency [9]

CCOc1nc2cccc(C(=O)OC(C)OC(=O)OC3CCCCC3)c2n1Cc1ccc(-c2ccccc2-c2nn[nH]n2)cc1 (centres undefined)
inactive: Potency [10]
active: Potency [1] 27.5 µM | Potency [2] 19.5 µM | Potency [3] 21.9 µM | Potency [4] 24.3 µM | Potency [5] 27.5 µM | Potency [6] 27.5 µM

C=CC(=O)OCCn1c(=O)n(CCOC(=O)C=C)c(=O)n(CCOC(=O)C=C)c1=O
active: Potency [1] 49 µM | Potency [2] 43.6 µM | Potency [8] 12.2 µM | Potency [6] 24.5 µM
inactive: Potency [4] | Potency [5]

CNc1ccc(O)cc1
active: Potency [1] 38.8 µM | Potency [4] 7.68 µM | Potency [5] 24.5 µM | Potency [6] 34.6 µM | Potency [7] 27.3 µM | Potency [11] 27.3 µM

Cc1ccc(O)c2ncccc12
active: Potency [1] 0.944 µM | Potency [4] 21.1 µM | Potency [8] 15 µM | Potency [5] 16.9 µM
inactive: Potency [7] | Potency [11]

CCCN(CCC)C(=O)C(CCC(=O)OCCCN1CCN(CCOC(=O)Cc2c(C)n(C(=O)c3ccc(Cl)cc3)c3ccc(OC)cc23)CC1)NC(=O)c1ccccc1 (centres undefined)
active: Potency [2] 26.8 µM
inactive: Potency [3] | Potency [4] | Potency [5] | Potency [7]

Oc1cccc(-c2c3nc(c(-c4cccc(O)c4)c4ccc([nH]4)c(-c4cccc(O)c4)c4nc(c(-c5cccc(O)c5)c5ccc2[nH]5)CC4)C=C3)c1
active: Potency [1] 26.6 µM | Potency [6] 23.9 µM
inactive: Potency [3]

CCN1/C(=C/C=C/c2sc3ccccc3[n+]2CC)Sc2ccccc21
inactive: Potency [2] | viability change, negative = cytotoxic [5] -11.9% [at 15.8 µM]
active: Potency [1] 4.61 µM | Potency [4] 11.6 µM | Potency [8] 2.31 µM | Potency [7] 14.6 µM

O=C(O)c1cc(O)c2c(c1)C(=O)c1cccc(O)c1C2=O
inactive: Potency [1] | Potency [2] | Potency [3] | Potency [4] | Potency [8] | Potency [5] | Potency [6] | Potency [7]

CN(C)c1ccc(SC#N)cc1
active: Potency [11] 9.69 µM
inactive: Potency [1] | Potency [4] | Potency [5] | Potency [6] | Potency [10]

CCc1cc(Cc2cc(CC)cc(C(C)(C)C)c2O)c(O)c(C(C)(C)C)c1
active: Potency [1] 6.17 µM | Potency [2] 4.36 µM | Potency [3] 21.9 µM | Potency [4] 27.3 µM | Potency [8] 19.3 µM | Potency [5] 11 µM | Potency [6] 13.8 µM | Potency [7] 68.6 µM | Potency [11] 27.3 µM

Oc1ccc(N=Nc2ccccc2)cc1
inactive: Potency [3] | Potency [8] | Potency [5] | Potency [6] | Potency [7] | Potency [11]

Oc1cc2ccccc2c2ccccc12
active: Potency [1] 2.45 µM | Potency [2] 4.36 µM | Potency [3] 11 µM | Potency [4] 17.2 µM | Potency [8] 12.2 µM | Potency [5] 11 µM | Potency [6] 4.9 µM | Potency [7] 27.3 µM | Potency [11] 13.7 µM
